# Laboratory results: PubChem BioAssay (Tox21)
# Records with an inconclusive call do not appear. Active and inactive are the calls of the source. The call rests on the fitted dose curve. Non-standard residues stand in square brackets, D forms with d. Residues, ends and D or L forms follow the SMILES beside them. *: point of attachment. Sta = CC(C)C[C@H](N)[C@@H](O)CC(=O)O; Isovaleryl = CC(C)CC(=O)*
# Assay: qHTS assay to identify small molecule agonists of the endoplasmic reticulum stress response signaling pathway - cell viability counter screen (AID 1159517); further: nearly all actives have a fitted effect of over 50% in size
# Conditions: ESRE-bla HeLa viability, CellTiter-Glo luminescence, 5 h; series mostly up to 61 µM; activity change, negative = cytotoxicity: at the top concentration
# Text: U.S. Tox21 Program National Center for Advancing Translational Sciences [NCATS] NIH Chemical Genomics Center [NCGC] U.S. Environmental Protection Agency [EPA] National Institutes of Environmental Health Sciences [NIEHS] National Toxicology Program [NTP] U.S. Food and Drug Administration [FDA] Tox21 Assay Overview: Endoplasmic Reticulum (ER) plays an important role in cellular signaling, protein folding/maturation, stress response, lipid biosynthesis, calcium storage and release etc. Under stress conditions, proteins in ER misfold or unfold, and leading to the expression of ER stress responsive genes. ER stress has been associated with a variety of pathophysiological conditions such as cancer, inflammation, neurodegenerative diseases, diabetes, ischemic heart disease etc. To identify the compounds that induce ER stress response, an ER stress reporter cell line, CellSensor ESRE-bla HeLa (Life Technologies, Carlsbad, CA) containing a beta-lactamase reporter gene under control of the Endoplasmic reticulum Stress Response Element (ESRE) was used to screen Tox21 10K compound library. The cytotoxicity of the Tox21 compound library against the ESRE-bla HeLa cell line was tested in parallel by measuring cell viability using the CellTiter-Glo assay in the same wells.
# Tox21 Assay Protocol Summary: ESRE-bla HeLa cells were dispensed at 1,500 cells/6 uL of assay medium per well into black wall/clear-bottom 1536-well plates using a Multidrop Combi (ThermoFisher Scientific, Waltham, MA) dispenser. After the assay plates were incubated at 37 C and 5% CO2 for an overnight, 23 nL of compounds dissolved in DMSO, positive controls or DMSO only was transferred to the assay plate by a Pintool station (Kalypsys, San Diego, CA). The assay plates were incubated at 37 C and 5% CO2 for 5 hr. One uL of LiveBLAzer B/G FRET substrate (Life Technologies) was added using a FRD (Flying Reagent Dispenser, Aurora Discovery, San Diego, CA) and the plates were incubated at room temperature for 2 hr. Fluorescence intensity (405 nm excitation, 460 nm and 530 nm emissions) was measured using an Envision plate reader (PerkinElmer, Shelton, CT). For cytotoxicity, 4 ul/well of CellTiter-Glo reagent was added into the assay plates using an FRD. After 30 min incubation at room temperature, the luminescence intensity was measured using a ViewLux plate reader (PerkinElmer).
# On the % scale 0 is the no-effect control and ±100 the full control effect.
row,SMILES,"activity change, negative = cytotoxicity"
1,c1cc2ccc3ccc4ccc5cccc6c(c1)c2c3c4c56,6.55% [at 3.11 µM] (inactive)
2,C[C@@H]1NC(=O)[C@@H](N)CNC(=O)[C@H](C2CCNC(N)=N2)NC(=O)/C(=C/NC(N)=O)NC(=O)[C@H](CNC(=O)C[C@@H](N)CCCN)NC1=O (stereo not given in full),13.9% [at 0.628 µM] (inactive)
3,CC(C)(C)c1ccc(C(=O)CCCCl)cc1,-1.67% (inactive)
4,COc1cc2nc(N3CCN(C(=O)C4CCCO4)CC3)nc(N)c2cc1OC (stereo not given),4.26% (inactive)
5,C=CCCCCCCCCOC(C)=O,-13.8% (inactive)
6,CC(=O)O[C@@H]1CC2C3CCc4cc(OC(=O)c5ccccc5)ccc4C3CCC2(C)[C@H]1OC(C)=O (stereo not given in full),4.5% (inactive)
7,NC[C@H]1O[C@H](O[C@H]2[C@H](O)[C@@H](O[C@H]3O[C@H](CO)[C@@H](O)[C@H](N)[C@H]3O)[C@H](N)C[C@@H]2N)[C@H](N)[C@@H](O)[C@@H]1O,-13.5% [at 28.5 µM] (inactive)
8,COc1ccc(Cl)cc1C,-7.91% [at 78.8 µM] (inactive)
9,C=CCN(CC=C)CC=C,-8.03% (inactive)
10,CC(C)(C)OC(=O)c1ccccc1C(=O)O,-15.4% (inactive)
11,C[C@@H]1CC[C@@]2(OC1)O[C@H]1C[C@H]3[C@@H]4CC[C@H]5C[C@@H](O)CC[C@]5(C)[C@H]4CC(=O)[C@]3(C)[C@H]1[C@@H]2C,-1.94% [at 6.95 µM] (inactive)
12,CC(CN1CC(=O)NC(=O)C1)N1CC(=O)NC(=O)C1 (stereo not given),25.5% (inactive)
13,CC(=O)SC[C@@H](C)C(=O)N1CCC[C@H]1C(=O)N[C@@H](Cc1ccccc1)C(=O)O,0.0791% (inactive)
14,COc1cc(C(=O)NC2CCCNC2)cc(OC)c1OC (stereo not given),-16.1% (inactive)
15,CCCCCCCCCCCCCCCCN(C)C,-14.5% [at 6.95 µM] (inactive)
16,CC(C)CC(=O)N[C@H](C(=O)N[C@H](C(=O)N[C@@H](CC(C)C)[C@@H](O)CC(=O)N[C@@H](C)C(=O)N[C@@H](CC(C)C)[C@@H](O)CC(=O)O)C(C)C)C(C)C (Isovaleryl-VV[Sta]A[Sta]-OH),4.22% (inactive)
17,CCOC(=O)COc1ccc2c(C)c(CCN(CC)CC)c(=O)oc2c1Cl,-0.619% (inactive)
18,N=C(N)S(=O)O,9.72% (inactive)
19,O=C(CCBr)N1CCN(C(=O)CCBr)CC1,-1.48% (inactive)
20,CC(C)C(=O)Nc1cccc(C2CN3CCSC3=N2)c1 (stereo not given),-2.16% (inactive)

row,SMILES,"activity change, negative = cytotoxicity"
1,C[C@H]1COc2c(C3(N)CC3)c(F)cc3c(=O)c(C(=O)O)cn1c23,2.74% (inactive)
2,COc1cc(OC)cc(OC)c1,-4.64% (inactive)
3,CCOC(=O)CC(C(C)=O)C(C)=O,-12.2% (inactive)
4,CCCC(C)C(O)CC (stereo not given),-1.97% (inactive)
5,O=Cc1ccccc1S(=O)(=O)O,0.71% (inactive)
6,CO/N=C(\C(=O)O)c1csc(NC(=O)CCl)n1,1.58% (inactive)
7,CN1C(CCl)Nc2cc(Cl)c(S(N)(=O)=O)cc2S1(=O)=O (stereo not given),-1.87% (inactive)
8,CCCCCCCC(=O)N(C)C,-0.995% (inactive)
9,COCc1nnc(-c2ccc[n+]([O-])c2)n1-c1c(Cl)c(Cl)cc2[nH]c(=O)c(=O)[nH]c12,17.9% (inactive)
10,CCCc1ccc(O)c(OC)c1,15.6% (inactive)
11,CCN(CC)CC(=O)Oc1ccc(NC(C)=O)cc1,2.16% (inactive)
12,CC(C)CC(O)Cc1ccccc1 (stereo not given),-3.62% (inactive)
13,N#CC1(N)CCCCC1,4.68% [at 78.8 µM] (inactive)
14,O=C1c2ccccc2C(=O)N1CO,23.6% [at 78.8 µM] (inactive)
15,C=CCOC(=O)CCCCCCCC,4.47% [at 78.8 µM] (inactive)
16,COc1ccc2cc(CCC(C)=O)ccc2c1,6.46% (inactive)
17,C[C@@H](CN1CC(=O)NC(=O)C1)N1CC(=O)NC(=O)C1,-2.58% (inactive)
18,CC(CC(=O)Cl)CC(C)(C)C (stereo not given),-5.73% [at 78.8 µM] (inactive)
19,CCNC(=O)C(C)OC(=O)Nc1ccccc1 (stereo not given),4.66% (inactive)
20,CCCC(=O)C(CC)Sc1ccoc1C (stereo not given),-1.26% (inactive)
